Bioassay records: PubChem BioAssay, National Center for Advancing Translational Sciences (NCATS)
In the library only some 6% were active in any assay of this set; here they are far more common.
HEK293 cAMP ctrl: qHTS Assay for Agonists of the Thyroid Stimulating Hormone Receptor: Activators of Intracellular cAMP Concentrations in Parental HEK 293; 2.5% of 73,000 active; AID 938, 2007; parental HEK293 CNG cAMP sensor, membrane potential fluorescence; Potency, µM (titrated, usually from 57.1 µM), hits mostly activators; further: nearly all actives have a fitted effect of over 55% in size
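Parental HEK 293 cells stably expressing a modified CNG channel (no TSHR) report cAMP rise as membrane depolarization. Membrane potential dye with 100 uM RO 20-1724 was loaded for 60 min at room temperature, then compound added for 30 min; fluorescence read at 590 nm.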
ERK AVP inh: qHTS Assay for Inhibitors of the ERK Signaling Pathway using a Homogeneous Screening Assay; HEK293-V1b, vasopressin-stimulated pERK AlphaScreen; Potency, µM (doses to about 57.5 µM), usual class: inhibitors; 0.99% of 72,000 active; AID 995, 2007; further: nearly all actives have a fitted effect of over 55% in size
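HEK293 cells stably expressing V1b receptor, seeded overnight in 1% FBS, were treated with compounds for 30 min at 37C, then stimulated 5 min with 25 nM vasopressin; phospho-ERK read by AlphaScreen SureFire after lysis.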
CRE Fsk mod: Cell signaling CRE-BLA (Fsk stim) | CHO CRE-bla reporter (cAMP response element driving beta-lactamase), forskolin EC10, beta-lactamase ratio | Potency, µM (top dose mostly 38.2 µM), most hits filed as activators | 2.5% of 71,000 active | AID 662, 2007; active means well fitted activation curve with a large enough effect in the signal ratio, with a control signal flat, not every such curve was filed as active; inconclusive means small, poorly fitted or top-dose-only effect, or effect the other way, or a change in a side signal; the % refers to the signal ratio
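Titrated compounds plus EC10 NKH 477 on CHO CRE-bla cells, 3 h, 37 °C. CCF4, 2 h RT. Ratio 460/530 nm → AC50.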
TSHR ag: qHTS Assay for Agonists of the Thyroid Stimulating Hormone Receptor | AID 926, 2007 | Potency, µM (highest dose often 57.1 µM), hits mostly activators | Thyrotropin receptor (Homo sapiens), P16473 | HEK293-CNG-TSHR cells (CNG channel as cAMP sensor), membrane potential dye, cAMP | 0.48% of 73,000 active; active means well fitted activation curve with a large enough effect in the main read-out, with a control signal flat, not every such curve was filed as active; inconclusive means small, poorly fitted or top-dose-only effect, or a change in a side signal; inactive means no such curve, though single readings can be large or run the other way; reference of the percent scale not stated here;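 further: the control signal comes from parental cells without the receptor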
Target sequence (P16473 whole entry, looked up): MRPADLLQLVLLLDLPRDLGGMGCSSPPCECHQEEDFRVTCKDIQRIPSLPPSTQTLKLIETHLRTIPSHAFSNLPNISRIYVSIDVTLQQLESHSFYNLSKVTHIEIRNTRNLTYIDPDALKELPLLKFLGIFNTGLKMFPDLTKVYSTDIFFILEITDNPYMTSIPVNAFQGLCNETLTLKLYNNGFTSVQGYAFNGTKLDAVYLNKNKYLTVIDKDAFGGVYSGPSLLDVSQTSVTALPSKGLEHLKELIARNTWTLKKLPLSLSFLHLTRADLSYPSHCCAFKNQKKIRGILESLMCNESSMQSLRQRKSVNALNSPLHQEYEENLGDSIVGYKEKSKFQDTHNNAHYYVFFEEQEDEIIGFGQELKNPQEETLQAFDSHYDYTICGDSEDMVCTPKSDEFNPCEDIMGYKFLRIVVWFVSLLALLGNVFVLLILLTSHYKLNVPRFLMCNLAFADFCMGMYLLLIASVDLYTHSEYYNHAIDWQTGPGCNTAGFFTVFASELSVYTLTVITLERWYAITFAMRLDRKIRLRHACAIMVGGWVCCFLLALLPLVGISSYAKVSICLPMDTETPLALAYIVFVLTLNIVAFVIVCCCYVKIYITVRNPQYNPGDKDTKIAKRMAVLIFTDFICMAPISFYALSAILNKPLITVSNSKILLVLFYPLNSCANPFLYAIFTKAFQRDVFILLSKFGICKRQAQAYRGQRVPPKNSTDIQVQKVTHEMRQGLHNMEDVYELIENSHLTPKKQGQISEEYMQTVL
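cAMP rise detected as CNG-channel membrane depolarization by fluorescent dye (emission 590 nm), 30 min after compound, following 60 min dye loading containing 100 uM RO 20-1724 at room temperature. Cells: TSHR/CNG HEK 293, with parental CNG HEK 293 as control.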
Large screens that a line does not name were inactive. Unless noted, the call rests on the fitted dose curve; in most records, active means well fitted curve in the direction sought with a large enough effect; inconclusive means small, poorly fitted or top-dose-only effect, or another doubt; inactive means no such curve, though single readings can be large; an effect the other way counts as inactive or inconclusive.

COc1cccc(Nc2ncc3ncc(=O)n(CCc4ccccc4)c3n2)c1	ERK AVP inh inconclusive, CRE Fsk mod inconclusive
c1nc(NC2CCNCC2)c2cc(-c3ccoc3)ccc2n1	HEK293 cAMP ctrl inconclusive, TSHR ag inconclusive
O=C(Nc1ccc2nc3n(c(=O)c2c1)CCCCC3)c1ccccn1	ERK AVP inh inconclusive, CRE Fsk mod 13µM
Cc1nc2ccccc2n1-c1ccccc1	ERK AVP inh inconclusive
Cc1nn(-c2ccccc2)c2sc(C(=O)OCn3nnc4ccccc4c3=O)cc12	none
COc1ccc(C2=Nn3c(nnc3-c3cccnc3)SC2)cc1	CRE Fsk mod 10µM
CCC(=O)Nc1ncnc2ncn(C(=O)CC)c12	none
CCN(CC)c1ccc(-c2nn3c(-c4n[nH]c5c4CCC5)nnc3s2)cc1	HEK293 cAMP ctrl 32µM, ERK AVP inh inconclusive, CRE Fsk mod inconclusive, TSHR ag inconclusive
O=C(Nc1nc2ccccc2n1Cc1ccc(Cl)cc1)c1ccco1	HEK293 cAMP ctrl inconclusive, TSHR ag inconclusive
Cc1csc(SCC(=O)Nc2cccc3nsnc23)n1	HEK293 cAMP ctrl 20µM, CRE Fsk mod inconclusive, TSHR ag inconclusive
CCCCCCC#Cc1cc(OC)c(OC)cc1C(N1CC(C)c2ccccc21)N1CC(C)c2ccccc21 (centres undefined)	none (no result: CRE Fsk mod)
Cc1cc(/C=N/n2cnnc2)c(C)n1-c1ccc(Cl)cc1Cl	HEK293 cAMP ctrl 3.16µM, CRE Fsk mod inconclusive, TSHR ag inconclusive
Cc1cccc(Cn2cnc3c(nnn3Cc3ccccc3F)c2=O)c1	CRE Fsk mod 1.26µM (no result: TSHR ag)
CCOC(=O)C(CC)Sc1nnc2n1C(C)(C)Cc1ccccc1-2 (centres undefined)	HEK293 cAMP ctrl 20µM, TSHR ag inconclusive
N#Cc1ccc(CN2CC3(CCN(C(=O)c4csnn4)CC3)C2)cc1	none
COC(=O)[C@@]1(Cc2ccc(OC)cc2)[C@H]2c3cc(C(=O)N(C)C)n(CCN4CNCC4=O)c3C[C@H]2CN1C(=O)c1ccccc1	HEK293 cAMP ctrl inconclusive, TSHR ag inconclusive
COc1ccc(OCc2nnc3n2N=C(c2ccc(OC)cc2)CS3)cc1	HEK293 cAMP ctrl inconclusive, ERK AVP inh 25.1µM, CRE Fsk mod 3.98µM, TSHR ag inconclusive
COc1ccc(-c2n[nH]c(C)c2-c2ccc(Cl)cc2)c(O)c1OC	HEK293 cAMP ctrl inconclusive, ERK AVP inh 25µM, CRE Fsk mod inconclusive, TSHR ag inconclusive
O=C(C1CCN(S(=O)(=O)c2ccc3ccccc3c2)CC1)N1CCN(c2ncccn2)CC1	HEK293 cAMP ctrl 25µM, ERK AVP inh 25µM, CRE Fsk mod inconclusive, TSHR ag inconclusive
O=C(O)C1CC(=O)N(CCC23CC4CC(CC(C4)C2)C3)C(=Nc2ccccc2)S1 (centres undefined)	none (no result: ERK AVP inh, CRE Fsk mod)
CCCCCn1c(=NC(C)=O)c(C#N)cc2c(=O)n3cccc(C)c3nc21	CRE Fsk mod 4µM
CCCCCCC#CC1C=CC(OC(C)=O)C(COC(C)=O)O1 (centres undefined)	none (no result: CRE Fsk mod)
C[C@@H](NC(=O)C1(N)CCCC1)C(=O)O	none
COc1cccc(-c2cc(N(C)Cc3ccco3)ncn2)c1	none
COc1ccc(CCn2nnnc2C(c2ccc(C)cc2)N2CCN(C)CC2)cc1OC (centres undefined)	none
CCOC(=O)OCC1OC(C#Cc2ccc(C(C)(C)C)cc2)C=CC1OC(=O)OCC (centres undefined)	none (no result: CRE Fsk mod)
COc1cc(C(=O)N2CCN(c3cccc(C)c3C)CC2)cc(OC)c1OC	CRE Fsk mod 10µM (no result: ERK AVP inh)
C=CCn1c(SCC(=O)c2ccc(CNC(C)=O)o2)nc2scc(C3CC3)c2c1=O	CRE Fsk mod 7.9µM (no result: TSHR ag)
CN(C)c1ccc(-c2cncnc2NCCN2CCOCC2)cc1	none
COc1ccc(-c2nc3cnc(N4CCN(C)CC4)nc3n(-c3ccc(OC)cc3)c2=O)cc1	CRE Fsk mod inconclusive
CCCCNc1nc(C)nc2c1nc(-c1ccccc1)n2CCCN(C)C	none
O=C(C1CCN(S(=O)(=O)c2cccc3cccnc23)CC1)N1CCN(c2ccc(Cl)cc2)CC1	HEK293 cAMP ctrl inconclusive, ERK AVP inh 7.9µM, TSHR ag inconclusive
CCCN(CCC)C(=O)CSc1nc2n[nH]c(C)c2c(=N)n1-c1ccc(OCC)cc1	ERK AVP inh inconclusive, CRE Fsk mod 2.5µM (no result: TSHR ag)
CCOC(=O)CCN(Cc1cccs1)S(=O)(=O)c1ccc(F)cc1	HEK293 cAMP ctrl 13µM, TSHR ag inconclusive
C(=C\c1ccccc1)/CSc1nnc(-c2ccccn2)n1Cc1ccco1	HEK293 cAMP ctrl 20µM, CRE Fsk mod inconclusive, TSHR ag inconclusive
Cc1c2c(nc3c(C)cccc13)OC(C)C2 (centres undefined)	HEK293 cAMP ctrl 25µM, TSHR ag inconclusive
O=C(O)[C@@H]1[C@@H]2O[C@H]([C@@H](Br)[C@H]2Br)[C@H]1C(=O)O	HEK293 cAMP ctrl inconclusive, CRE Fsk mod inconclusive, TSHR ag inconclusive
CCCc1cc(=O)oc2cc3oc(C)c(C)c3cc12	HEK293 cAMP ctrl 25.1µM, CRE Fsk mod inconclusive, TSHR ag inconclusive
CCOC(=O)CSc1nc2ccccc2c(=O)n1CC1COc2ccccc2O1 (centres undefined)	HEK293 cAMP ctrl inconclusive, TSHR ag inconclusive
COc1ccc(-c2nnc3n2N=C(c2ccccc2)CS3)cc1OC	none
CCCCCCCCCCCCCCCCOC[C@@H](COCC(F)(F)F)OP(=O)(O)OCO	CRE Fsk mod inconclusive, TSHR ag 20µM (no result: ERK AVP inh)
OCCNc1nc(-c2cccnc2)nc2ccccc12	CRE Fsk mod 3.98µM
Nc1nnc(CCCCc2cccs2)o1	HEK293 cAMP ctrl 0.5µM, TSHR ag inconclusive (no result: ERK AVP inh, CRE Fsk mod)
COc1ccccc1CNc1ncncc1-c1ccc2c(c1)OCO2	HEK293 cAMP ctrl inconclusive, CRE Fsk mod inconclusive, TSHR ag inconclusive
CN(C)c1ncc2ncc(=O)n(Cc3cccs3)c2n1	HEK293 cAMP ctrl inconclusive, CRE Fsk mod 7.9µM, TSHR ag inconclusive
COc1ccc(Oc2ncc3nc(CCc4ccccc4)c(=O)n(C4CC4)c3n2)cc1	HEK293 cAMP ctrl inconclusive, TSHR ag inconclusive
Cc1cc2c(=O)n(Cc3ccco3)c(SCC(=O)N3CCCc4ccccc43)nc2s1	HEK293 cAMP ctrl 32µM, ERK AVP inh inconclusive, CRE Fsk mod inconclusive, TSHR ag inconclusive
COC(=O)C/C=C\[C@H](C)[C@@H](OC)c1ccccc1Br	none (no result: CRE Fsk mod)
Cc1ccc2cc(C#N)c(NCCNC(=O)C3CC3)nc2c1C	HEK293 cAMP ctrl 25µM, ERK AVP inh 25µM, CRE Fsk mod inconclusive, TSHR ag inconclusive
COc1cccc(Cn2c(=O)c(C)nc3cnc(N4CCOCC4)nc32)c1	CRE Fsk mod 3.2µM
CN(CC(=O)O)CC(=O)O	none
COC(=O)c1sccc1NC(=O)c1ccc(Br)o1	HEK293 cAMP ctrl 4µM, CRE Fsk mod 4µM, TSHR ag inconclusive
COc1ccc(C(c2nnnn2C(C)(C)C)N2CCN(c3nc4ccccc4s3)CC2)cc1 (centres undefined)	TSHR ag 10µM
CC[C@@H](c1ccccc1)n1c(=O)n2n(c1=O)[C@H]1[C@H](O)[C@H]3O[C@H]3C(=O)[C@H]1CC2	none (no result: CRE Fsk mod)
CCNc1ncc2nc(-c3ccc(OC)cc3)c(=O)n(-c3ccc(OC)cc3)c2n1	HEK293 cAMP ctrl 32µM, CRE Fsk mod inconclusive, TSHR ag inconclusive
